Hits are enriched below; roughly 3.7% of the tested compounds scored in any of these assays.
Bead autofluor: flagged as autofluorescent in microsphere protease counterscreen; compound autofluorescence counterscreen, microsphere flow cytometry; stronger effect = higher value; fluorescence intensity (concentration not given with the values); actives 3.1% (n = 360,000); AID 624483; in the data active means fluorescence intensity above about 16000; inconclusive means no clear call, values can overlap the other calls
MazF activator: increases E. coli MazEF RNase cleavage of RNA | P0AE70 | FAM/BHQ RNA-DNA oligo cleavage fluorescence, 5 h | activation, % at 20 µM | actives 0.32% (n = 350,000) | AID 504720; in the data active means activation above about 50%
Anthrax LF prot: anthrax lethal factor protease inhibition; P15917; multiplex microsphere protease cleavage assay, LF; inhibition, % at 10 µM; actives 0.12% (n = 360,000); AID 588501; further: plate controls were buffer without enzyme for full effect and enzyme alone for no effect
Target sequence (P15917 whole entry, looked up): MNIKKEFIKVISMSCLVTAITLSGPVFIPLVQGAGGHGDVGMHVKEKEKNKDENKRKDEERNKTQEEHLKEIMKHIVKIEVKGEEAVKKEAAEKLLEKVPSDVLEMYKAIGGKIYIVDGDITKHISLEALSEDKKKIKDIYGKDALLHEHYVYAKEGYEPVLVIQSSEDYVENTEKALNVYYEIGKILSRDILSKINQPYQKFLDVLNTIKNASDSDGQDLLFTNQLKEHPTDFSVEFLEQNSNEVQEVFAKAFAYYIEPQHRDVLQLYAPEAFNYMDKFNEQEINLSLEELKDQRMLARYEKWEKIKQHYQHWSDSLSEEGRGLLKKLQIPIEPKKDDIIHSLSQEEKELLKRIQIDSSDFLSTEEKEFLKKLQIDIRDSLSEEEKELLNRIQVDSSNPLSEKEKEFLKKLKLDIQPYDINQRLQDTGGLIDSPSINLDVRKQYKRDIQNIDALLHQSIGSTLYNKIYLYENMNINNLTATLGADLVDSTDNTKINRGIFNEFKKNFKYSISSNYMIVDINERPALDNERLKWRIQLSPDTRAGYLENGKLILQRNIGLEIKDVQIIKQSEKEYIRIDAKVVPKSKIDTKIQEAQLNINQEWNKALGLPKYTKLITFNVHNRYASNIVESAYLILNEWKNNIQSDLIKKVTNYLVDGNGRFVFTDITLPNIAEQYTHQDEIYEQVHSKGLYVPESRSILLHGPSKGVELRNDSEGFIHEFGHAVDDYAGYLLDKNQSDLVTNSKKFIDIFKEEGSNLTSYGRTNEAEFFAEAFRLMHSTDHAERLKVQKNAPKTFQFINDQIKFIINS
BoNT A protease: BoNT A light chain protease inhibition. multiplex microsphere protease substrate cleavage, flow cytometry. inhibition, % at 10 µM. actives 0.17% (n = 360,000); further: plate controls were buffer without enzyme for full effect and enzyme alone for no effect
BoNT F protease: blocks Botulinum neurotoxin F light chain protease; actives 0.22% (n = 360,000); inhibition, % at 10 µM; Multiplex microsphere protease cleavage assay, flow cytometry; AID 588497; in the data active means inhibition above about 35%, passing the limit was not always enough; inconclusive means no clear call, values can overlap the other calls; further: plate controls were buffer without enzyme for full effect and enzyme alone for no effect
Active calls of the source: *; ! = not active in a repeat. Unless noted, no stated cut-off is given here; in the data, active means inhibition above about 30%; inconclusive means no clear call, values can overlap the other calls; inactive means below that.

For O=C(O)C1C2C=CC(C2)C1C(=O)NCCCn1ccnc1 (configuration not stated) the results were Bead autofluor 22134*, MazF activator 5, Anthrax LF prot -2, BoNT A protease 0 and BoNT F protease 0.
N#CC(C#N)=Cc1ccc(-c2ccccc2F)o1 was read as Bead autofluor 2154, MazF activator 149*, Anthrax LF prot -1, BoNT A protease 1 and BoNT F protease -1.
Screening O=C1CC(N2CCN(c3cccc(C(F)(F)F)c3)CC2)C(=O)N1c1ccc(F)cc1 (configuration not stated) returned Bead autofluor 22486*, MazF activator 0, Anthrax LF prot -5, BoNT A protease 0 and BoNT F protease -2.
`NS(=O)(=O)c1cccc(NC(=O)COC(=O)Cc2ccc(S(=O)(=O)N3CCOCC3)s2)c1` gave MazF activator 5.
For COc1ccc(NC(=O)COC(=O)c2cc(OC)c(OC)cc2NC(=O)c2ccco2)cc1OC the results were Bead autofluor 21054*, MazF activator 19, Anthrax LF prot -3, BoNT A protease 0 and BoNT F protease -2.
For O=S(=O)(c1ccc(Cl)s1)N1CCC(Cc2ccccc2)CC1 the results were Bead autofluor 23306*, MazF activator -2, Anthrax LF prot 0, BoNT A protease -3 and BoNT F protease -5.
For COC(=O)c1cc(OC)c(OC)cc1NC(=O)c1ccco1 the results were Bead autofluor 3074, MazF activator 5, Anthrax LF prot 0, BoNT A protease 1 and BoNT F protease -2.
For O=S(=O)(NCc1ccco1)c1ccc(S(=O)(=O)N2CCCCC2)cc1 the results were Bead autofluor 23145*, MazF activator -13, Anthrax LF prot -6, BoNT A protease -1 and BoNT F protease -4.
Screening Cn1cnc(S(=O)(=O)N2CCCCC2c2cc(C(=O)Nc3cccc(C#N)c3)no2)c1 (configuration not stated) returned Bead autofluor 3832, Anthrax LF prot 4, BoNT A protease 0 and BoNT F protease -3.
`Cc1cccc(NC(=S)NCc2cccs2)c1C` gave Bead autofluor 4115, MazF activator 7, Anthrax LF prot 0, BoNT A protease 1 and BoNT F protease 12.
Screening CCCNC(=O)COc1ccc2c(=O)c(Oc3ccccc3F)coc2c1 returned Bead autofluor 2409, MazF activator 1, Anthrax LF prot 0, BoNT A protease 0 and BoNT F protease -3.
COCC(=O)Nc1nc2n(n1)C(c1ccc(OC)cc1)CC(c1ccc(OC)cc1)N2 (configuration not stated) was read as Bead autofluor 21259*, MazF activator 6, Anthrax LF prot -11, BoNT A protease inconclusive and BoNT F protease 7.
`CC(C)C(=O)N1CCN(c2nc(-c3ccc(Cl)cc3)cs2)CC1` gave Bead autofluor 2506, MazF activator 2, Anthrax LF prot 2, BoNT A protease -1 and BoNT F protease -4.
For COc1cc2c(cc1OC)C(C)N(S(=O)(=O)c1ccc(C)cc1)CC2 (configuration not stated) the results were Bead autofluor 3602, MazF activator 4, Anthrax LF prot 4, BoNT A protease 0 and BoNT F protease -4.
CC12CCC(C(=O)Nc3ccccc3)(C/C1=N\O)C2(C)C (configuration not stated) was read as Bead autofluor 16758*, MazF activator 1, Anthrax LF prot -1, BoNT A protease -1 and BoNT F protease -1.
O=C1c2ccccc2C(=O)N1CCCc1nc2ccccc2c(=O)n1CCCn1ccnc1 was read as Bead autofluor 19567*, MazF activator 6, Anthrax LF prot 1, BoNT A protease -9 and BoNT F protease -12.
Cc1ccc(C(C)NC(=O)COC(=O)C2=COCCO2)cc1C (configuration not stated) was read as Bead autofluor inconclusive, MazF activator -9, Anthrax LF prot -4, BoNT A protease -1 and BoNT F protease -9.
Screening CN(C)C(Cc1ccc(C#N)cc1)C(=O)c1ccccc1 (configuration not stated) returned Bead autofluor 8023, MazF activator 11, Anthrax LF prot -2, BoNT A protease 0 and BoNT F protease -4.
For O=C(COC(=O)Cc1ccccc1[N+](=O)[O-])NNC(=O)c1ccc([N+](=O)[O-])cc1 the results were Bead autofluor 3798, MazF activator 4, Anthrax LF prot -6, BoNT A protease 0 and BoNT F protease -2.
For CNC(=O)C1CC(=O)N(Cc2ccc(OC)c(OC)c2)C(=Nc2ccc(OC)cc2)S1 (configuration not stated) the results were Bead autofluor 2904, MazF activator -2, Anthrax LF prot -6, BoNT A protease 0 and BoNT F protease 1.
For CN(C(=O)c1cccc(NC(=O)Cc2ccc(NC(=O)C3CCN(C(=O)CCc4ccccc4)CC3)cc2)c1)C1CCCCC1 the results were Bead autofluor 3929, MazF activator -15, Anthrax LF prot -8, BoNT A protease 0 and BoNT F protease -10.
For Cc1cc(NC(=O)CSc2nc(-c3ccccc3Cl)nc3c2c(=O)n(C)c(=O)n3C)no1 the results were Bead autofluor 4670, MazF activator 112*, Anthrax LF prot -3, BoNT A protease -1 and BoNT F protease -15.
`COc1ccc(S(=O)(=O)N2CCN(C(=O)CNC(=O)c3ccc4c(c3)OCO4)CC2)cc1` gave MazF activator -3.
For COc1cc(Cl)ccc1OC1(C)CCN(Cc2ccc(-c3ccccn3)cc2)C1 (configuration not stated) the results were Bead autofluor 2889, Anthrax LF prot -3, BoNT A protease 0 and BoNT F protease -2.
`O=C1NC(=O)C(Cc2ccc(Cl)cc2)(c2ccccc2)N1` (configuration not stated) gave Bead autofluor 3560, MazF activator 8, Anthrax LF prot -6, BoNT A protease 1 and BoNT F protease 0.
CCc1ccc(/C=N\n2cnnc2)cc1 was read as Bead autofluor 3657, MazF activator 6, Anthrax LF prot inconclusive, BoNT A protease 6 and BoNT F protease 45*.
For C=CCNC(=O)c1ccc(N(C)S(=O)(=O)c2ccc(OC)cc2)cc1 the results were Bead autofluor 16765*, MazF activator 5, Anthrax LF prot 0, BoNT A protease -2 and BoNT F protease -4.
`O=C1N/C(=C\c2ccc(O)cc2)C(=O)c2ccccc21` gave Bead autofluor 19019*, MazF activator 7, Anthrax LF prot -8, BoNT A protease 5 and BoNT F protease 5.
For CCC(C)Sc1ccc(-c2nc3cc(C)ccn3c2NC2CCCCC2)cc1 (configuration not stated) the results were Bead autofluor 20914*!, MazF activator -25, Anthrax LF prot -8, BoNT A protease -5 and BoNT F protease 18.
Screening c1csc(CN2CCOCC2)c1 returned Bead autofluor 9556, MazF activator -11, Anthrax LF prot -8, BoNT A protease -6 and BoNT F protease -30.
For CC1=CN2C(=N)/C(=C/c3ccco3)C(=O)N=C2S1 the results were Bead autofluor 2543, MazF activator -13, Anthrax LF prot 4, BoNT A protease 0 and BoNT F protease -7.
For COc1ccc(-c2cc(CNc3nc(NCc4ccccc4OC)nc4ccsc34)on2)cc1 the results were Bead autofluor 3745, Anthrax LF prot -3, BoNT A protease 0 and BoNT F protease -6.
`COc1ccc(/C=C2/SC(=S)N(CCC(=O)O)C2=O)cc1` gave Bead autofluor 21113*, MazF activator -1, Anthrax LF prot -2, BoNT A protease -2 and BoNT F protease -1.

Assay outcomes from PubChem BioAssay.
